Source: PubChem BioAssay AID624255 (Broad Institute, 2012)
Hit rate of the full screen: of about 77,000 compounds, about 4,600 (6%) were called active. Another 1% or so got no clear call; they are omitted. The full list was thinned out, with actives kept by preference. Unmarked numbers belong to inactive results.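 The calls were made as follows: active = mean inhibition above about 93%, with at least 55% of replicates each passing it (limit read from the data, passing the limit was not always enough); inconclusive = only one of those two conditions holds; inactive = neither condition holds.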

Experiment: growth inhibition of T. cruzi in host fibroblasts – cell-based, beta-gal Tulahuen parasites, NIH3T3 host, luminescence, primary screen (AID 624255)
Conditions: T. cruzi beta-gal in NIH3T3, GalScreen luminescence, 90 h; at 8.34 µM; stronger effect = higher value
For COCC(=O)Nc1ccc2c(c1)C(=O)N(C)[C@@H]1CC[C@H](CC(=O)NCC3CCCCC3)O[C@H]1CO2, the inhibition was -49.4%.
For CCCNC(=O)C[C@@H]1CC[C@H]2[C@H](COc3ccc(NC(=O)c4ccc(Cl)cc4)cc3C(=O)N2C)O1, the inhibition was 29.6%.
For C[C@@H]1CN([C@@H](C)CO)S(=O)(=O)c2ccc(C#Cc3ccccc3)cc2O[C@@H]1CN(C)C(=O)Nc1ccccc1, the inhibition was 113% (active).
Work on O=C(NCC1CC1)[C@@H]1[C@@H](CO)[C@@H]2Cn3c(ccc(C4=CCCC4)c3=O)[C@H]1N2CCC(F)(F)F yielded an inhibition of -0.412%.
O=C(c1cccnc1)N1C[C@H]2[C@@H](c3ccccc31)[C@@H](CO)N2C(=O)Nc1ccccc1F gave an inhibition of -1.74%.
Molecule Cc1ccc(S(=O)(=O)N2C[C@H](O)COC[C@@H]3O[C@H](CC(=O)N[C@H]4CCN(Cc5ccccc5)C4)CC[C@H]32)cc1 has an inhibition of 51.3%.
Work on COc1cccc(C(=O)Nc2ccc3c(c2)C(=O)N(C)C[C@@H](OC)[C@@H](C)CN(C)[C@@H](C)CO3)c1 yielded an inhibition of -27.6%.
In the case of COCC#Cc1cnc2c(c1)C(=O)N([C@H](C)CO)C[C@@H](C)[C@@H](CN(C)C(=O)Nc1cccc(F)c1)O2, the inhibition is reported as 8.75%.
With COCC#Cc1ccc2c(c1)O[C@@H](CN(C)S(C)(=O)=O)[C@H](C)CN([C@H](C)CO)S2(=O)=O the inhibition was 2.15%.
With CCNC(=O)C[C@@H]1CC[C@H]2[C@@H](COc3ccc(NC(=O)c4ccccc4Cl)cc3C(=O)N2C)O1 the inhibition was 1.97%.
CO[C@@H]1CN(C)C(=O)c2ccc(NS(=O)(=O)c3cn(C)cn3)cc2OC[C@H](C)N(CCC(F)(F)F)C[C@@H]1C gave an inhibition of 40.1%.
O=C(Cc1ccccn1)NCC[C@H]1CC[C@@H](NS(=O)(=O)c2ccc(F)cc2)[C@H](CO)O1 showed an inhibition of 13.9%.
With C[C@@H]1CN([C@H](C)CO)S(=O)(=O)c2ccc(C#CC3CCCC3)cc2O[C@@H]1CN(C)C(=O)Cc1ccncc1 the inhibition was 117% (active).
C[C@H](O)C#Cc1cnc2c(c1)C(=O)N([C@H](C)CO)C[C@H](C)[C@@H](CN(C)C(=O)Nc1ccc(F)cc1)O2 gave an inhibition of 41%.
O=C(C[C@H]1CC[C@@H](NC(=O)c2ccncc2)[C@@H](CO)O1)Nc1ccccc1 gave an inhibition of 19.5%.
C[C@@H]1CCCCO[C@H](CN(C)C)[C@H](C)CN([C@@H](C)CO)C(=O)c2cc(NC(=O)Cc3ccccc3)ccc2O1 gave an inhibition of -33.2%.
CC(=O)NC[C@H]1[C@H](c2ccc(C3=CCCCC3)cc2)[C@@H](CO)N1C(=O)NC(C)C showed an inhibition of 21.7%.
For C[C@H](CO)N1C[C@H](C)[C@H](CN(C)Cc2ccncc2)Oc2cc(-c3ccncc3)ccc2S1(=O)=O, the inhibition was 111% (active).
Work on C[C@@H]1CN([C@@H](C)CO)C(=O)c2cc(-c3ccc(F)cc3)cnc2O[C@H]1CN(C)C(=O)c1ccncc1 yielded an inhibition of 64.3%.
CN1C(=O)c2cc(NC(=O)c3ccccc3)ccc2OC[C@@H]2O[C@H](CC(=O)NCC3CC3)CC[C@@H]21 gave an inhibition of -30.4%.
In the case of CO[C@H]1CC[C@H]2CCOc3c(C#N)cccc3C(=O)N(C)CC3(CCCCC3)CC(=O)N(C)C[C@@H]1O2, the inhibition is reported as 13.3%.
With Cc1noc(C)c1NC(=O)N(C)C[C@@H]1OCCCC[C@H](C)Oc2ccc(NS(=O)(=O)c3c(C)noc3C)cc2C(=O)N([C@@H](C)CO)C[C@@H]1C the inhibition was -9.2%.
In the case of O=C(C[C@H]1CC[C@H]2[C@@H](COC[C@H](O)CN2C(=O)c2ccncc2)O1)NCc1cc(F)cc(F)c1, the inhibition is reported as 43.6%.
Cc1ccc(S(=O)(=O)N(C)C[C@@H]2OCc3ccccc3-c3c(n(C)c4ccccc34)C(=O)N([C@@H](C)CO)C[C@@H]2C)cc1 showed an inhibition of 60.7%.
Molecule C[C@@H]1CN([C@@H](C)CO)C(=O)c2cc(NS(=O)(=O)c3cn(C)cn3)ccc2O[C@@H](C)CCCCO[C@@H]1CN(C)Cc1ccncc1 has an inhibition of -84.1%.
For COc1ccccc1NC(=O)N1CCCCN2[C@@H](CO)[C@@H](c3ccc(C#Cc4ccccc4)cc3)[C@@H]2C1, the inhibition was 94.4%.
COc1ccc(CN(C)C[C@@H]2OCCCC[C@H](C)Oc3ccc(NS(C)(=O)=O)cc3C(=O)N([C@@H](C)CO)C[C@H]2C)cc1 gave an inhibition of 0.374%.
For C[C@@H]1CCCCO[C@H](CN(C)S(=O)(=O)c2cn(C)cn2)[C@@H](C)CN([C@@H](C)CO)C(=O)c2cc(NC(=O)CCC(F)(F)F)ccc2O1, the inhibition was 28.2%.
Work on CCCC(=O)Nc1ccc2c(c1)C(=O)N(C)[C@H]1CC[C@@H](CC(=O)NCc3ccccc3)O[C@@H]1CO2 yielded an inhibition of -21.7%.
With O=C(C[C@H]1C[C@H]2c3cc(NC(=O)C4CCOCC4)ccc3O[C@H]2[C@@H](CO)O1)NCC1CC1 the inhibition was -5.99%.
In the case of CNC[C@H]1OCCCC[C@@H](C)Oc2ccc(NS(C)(=O)=O)cc2C(=O)N([C@H](C)CO)C[C@H]1C, the inhibition is reported as 101% (active).
In the case of CO[C@H]1CN(C)C(=O)c2ccc(NC(C)=O)cc2OC[C@H](C)N(CC2CC2)C[C@@H]1C, the inhibition is reported as 5.22%.
For C[C@H]1CN([C@@H](C)CO)C(=O)c2cc(-c3ccccc3)cnc2O[C@H]1CN(C)C(=O)C1CCOCC1, the inhibition was 60.3%.
O=C(c1cccc(F)c1)N1CCCCN2[C@H](CO)[C@H](c3ccc(C#CC4(O)CCCC4)cc3)[C@H]2C1 gave an inhibition of 88.1%.
For C[C@@H]1CN([C@H](C)CO)C(=O)c2cc(C#Cc3ccccn3)cnc2O[C@H]1CN(C)Cc1ccccc1, the inhibition was 120% (active).
With COc1ccccc1NC(=O)N1CCCCN2[C@H](C1)[C@H](c1ccc(-c3ccccc3)cc1)[C@@H]2CO the inhibition was 119% (active).
CO[C@@H]1CN(C)C(=O)c2ccc(NS(=O)(=O)c3ccc(C)cc3)cc2OC[C@@H](C)N(Cc2nccs2)C[C@H]1C gave an inhibition of 41.1%.
With CS(=O)(=O)N1CCCCN2[C@@H](CO)[C@@H](c3ccc(Br)cc3)[C@@H]2C1 the inhibition was -42.1%.
CC(=O)N(C)C[C@H]1Oc2ncc(C#Cc3ccccn3)cc2C(=O)N([C@H](C)CO)C[C@@H]1C gave an inhibition of 57.3%.
With CC(C)C#Cc1ccc2c(c1)O[C@@H](CN(C)Cc1ccncc1)[C@@H](C)CN([C@@H](C)CO)S2(=O)=O the inhibition was 122% (active).
With COCC#Cc1ccc([C@@H]2[C@H](CO)N3CCCCN(C(=O)CN(C)C)C[C@@H]23)cc1 the inhibition was 107% (active).
With C[C@@H]1CN([C@@H](C)CO)S(=O)(=O)c2ccc(C3=CCCCC3)cc2O[C@@H]1CN(C)C(=O)CN(C)C the inhibition was 84.4%.
In the case of C[C@@H]1CN([C@@H](C)CO)C(=O)c2cc(C#CC3CCCCC3)cnc2O[C@H]1CN(C)S(=O)(=O)c1ccccc1, the inhibition is reported as 104% (active).
C[C@H]1CN([C@@H](C)CO)C(=O)Cc2cc(NS(=O)(=O)c3ccccc3)ccc2O[C@@H]1CN(C)Cc1ccc(C(=O)Nc2ccccc2N)cc1 gave an inhibition of 21.9%.
For O=C(Nc1ccc(Cl)cc1)N[C@@H]1CC[C@@H](CCNC(=O)c2ccccc2F)O[C@H]1CO, the inhibition was 169% (active).
With C[C@H](CO)N1C[C@H](C)[C@H](CN(C)C(=O)Nc2ccc3c(c2)OCO3)Oc2ncc(C#Cc3cccc(F)c3)cc2C1=O the inhibition was 100% (active).
In the case of C[C@H]1CN([C@@H](C)CO)S(=O)(=O)c2ccc(C3=CCCC3)cc2O[C@H]1CN(C)Cc1cccc(C(=O)O)c1, the inhibition is reported as 18.6%.
In the case of COc1ccc(S(=O)(=O)N2CCCCN3[C@H](CO)[C@H](c4ccc(C5=CCCCC5)cc4)[C@@H]3C2)cc1, the inhibition is reported as 88.5%.
With CC=Cc1ccc2n(c1=O)C[C@H]1[C@H](CO)[C@@H](C(=O)NCC3CC3)N(Cc3nccs3)[C@@H]21 (mixture of isomers) the inhibition was -71.1%.
In the case of COCC(=O)N1[C@H](CNC(=O)c2ccccn2)[C@H](c2ccccc2)[C@@H]1CO, the inhibition is reported as 26.4%.
With C[C@@H]1CN([C@@H](C)CO)S(=O)(=O)c2ccc(C3=CCCC3)cc2O[C@H]1CN(C)C(=O)CC1CC1 the inhibition was 36%.
For C[C@@H]1CCCCO[C@H](CN(C)S(=O)(=O)c2cn(C)cn2)[C@H](C)CN([C@@H](C)CO)C(=O)c2cc(NC(=O)Nc3ccc(C(F)(F)F)cc3)ccc2O1, the inhibition was 29.7%.
C[C@@H]1CCCCO[C@@H](CN(C)CC2CCCCC2)[C@H](C)CN([C@H](C)CO)C(=O)c2cc(NC(=O)C3CCCCC3)ccc2O1 gave an inhibition of 51.3%.
With COC(=O)[C@@H]1[C@@H](CO)[C@@H]2Cn3c(ccc(-c4ccccc4)c3=O)[C@@H]2N1C(=O)C1CC1 the inhibition was 59.9%.
Molecule CC(C)NC(=O)N1CCCCN2[C@H](CO)[C@H](c3ccc(C#C[C@H](C)O)cc3)[C@H]2C1 has an inhibition of 90.4%.
C[C@H]1CN([C@@H](C)CO)S(=O)(=O)c2ccc(C#Cc3ccncc3)cc2O[C@@H]1CN(C)C(=O)Nc1ccc2c(c1)OCO2 gave an inhibition of 86.1%.
For COc1ccccc1-c1ccc2c(c1)O[C@H](CN(C)S(=O)(=O)c1ccc(C)cc1)[C@@H](C)CN([C@H](C)CO)S2(=O)=O, the inhibition was 124% (active).
In the case of C[C@@H]1CN([C@H](C)CO)C(=O)Cc2cc(NC(=O)Nc3ccc(C(F)(F)F)cc3)ccc2O[C@H]1CN(C)Cc1ccc(-c2ccccc2)cc1, the inhibition is reported as 67.4%.
O=C(N[C@H]1C=C[C@@H](CC(=O)N2CCN(c3ccccc3)CC2)O[C@@H]1CO)c1ccncc1 showed an inhibition of -7%.
For COCC(=O)N1[C@H](CO)[C@@H](c2ccc(C#Cc3ccccc3F)cc2)[C@@H]1C#N, the inhibition was 97.7% (active).
Molecule C[C@H]1CN([C@@H](C)CO)C(=O)c2cc(C#Cc3ccc(F)cc3)cnc2O[C@@H]1CN(C)C(=O)Nc1ccc(F)cc1 has an inhibition of 25%.
In the case of OC[C@H]1[C@@H](c2ccc(/C=C/c3ccccc3)cc2)[C@H]2CN(Cc3cccnc3)CCCCN21, the inhibition is reported as 23.4%.
C[C@H]1CN([C@@H](C)CO)C(=O)c2cccc(NC(=O)Nc3ccccc3)c2O[C@H]1CN(C)S(=O)(=O)c1ccc(F)cc1 showed an inhibition of -95%.
